Screening results from PubChem BioAssay.
nsP2pro inh – inhibitors of chikungunya virus nsP2 protease | AID 1964107 | Q8JUX6 | hit rate 1.1% among 31,000 | FRET peptide cleavage, nsP2pro, fluorescence 1 h | Potency, µM (doses to about 24.9 µM), actives largely listed as inhibitors; note: nearly all actives have a fitted effect of over 60% in size
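FRET cleavage of 2.5 uM peptide 2 by 150 nM CHIKV protease domain at pH 8.0 (Tris, Tween 20). Compounds at 7 concentrations (up to 25 uM) preincubated 15 min. Fluorescence read after 1 h at room temperature.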
nsP2 cell sec – cell-based CHIKV nsP2 protease inhibition, secondary | shares compounds with nsP2pro inh | cell-based CHIKV nsP2 protease reporter assay | Potency, µM (doses to about 51.1 µM), most hits filed as inhibitors | hit rate 10% among 450; note: nearly all actives have a fitted effect of over 70% in size
NSP2 full ctr – inhibits full-length CHIKV NSP2 enzyme; shares compounds with nsP2pro inh; hit rate 39% among 410; Full-length CHIKV NSP2 protease enzymatic counterscreen; Potency, µM (doses to about 50.7 µM), hits mostly inhibitors; AID 1964101; note: nearly all actives have a fitted effect of over 65% in size
Furin counterscr – inhibits human furin in a CHIKV nsP2 protease selectivity counterscreen. shares compounds with nsP2pro inh. hit rate 6% among 410. Recombinant human furin enzymatic counterscreen, fluorogenic substrate. Potency, µM (highest dose often 50.6 µM), most hits filed as inhibitors
NS23 peptide cs – nsP2pro inhibition on native NS2/3 peptide substrate; shares compounds with nsP2pro inh; Purified CHIKV nsP2 protease, endogenous NS2/3 peptide cleavage; Potency, µM (titrated, usually from 51 µM), most hits filed as inhibitors; hit rate 34% among 410; AID 1964103; note: nearly all actives have a fitted effect of over 55% in size
Papain counter – inhibits papain in a CHIKV nsP2 protease selectivity counterscreen | Potency, µM (highest dose often 51 µM), most hits filed as inhibitors | hit rate 5% among 410 | purified papain protease activity, enzymatic inhibition | shares compounds with nsP2pro inh
nsP2pro confirm – CHIKV nsP2 protease inhibition, confirmatory qHTS; CHIKV nsP2 protease enzymatic activity, qHTS; Potency, µM (top dose mostly 25.5 µM), actives largely listed as inhibitors; shares compounds with nsP2pro inh; AID 1964105; hit rate 43% among 410; note: nearly all actives have a fitted effect of over 75% in size
HCV NS3 counter – inhibits HCV NS3/4A protease in an nsP2pro selectivity counterscreen | Potency, µM (doses to about 50.9 µM), hits mostly inhibitors | AID 1964106 | hit rate 20% among 410 | HCV NS3/4A protease biochemical counterscreen | shares compounds with nsP2pro inh; note: nearly all actives have a fitted effect of over 55% in size
Large screens that a line does not name were inactive (follow-up assays come after a bar, where shown). The entries come from a sample that favours hits as a whole. Calls come from the whole dose curve.

CC(=O)OC1C(O)CC(O[C@@H]2O[C@H](CO)[C@@H](O)[C@H](O)[C@H]2O)C2CCC3C(=O)OC(c4ccoc4)CC3(C)C21 (some centres undefined)	nsP2pro inh inconclusive | nsP2 cell sec inactive | NSP2 full ctr inactive | Furin counterscr inactive | NS23 peptide cs inactive | Papain counter inactive | nsP2pro confirm inactive | HCV NS3 counter inactive
CC12CCC3C(C1)c1c(cc(O)c(C(=O)c4ccccc4)c1OC3(C)C)O2 (centres undefined)	none
COC(=O)C1(O)C(OC(C)=O)CCC2C3(CC(c4ccoc4)OC3=O)C(C)=CCC21C(=O)OC (centres undefined)	nsP2pro inh 1.9µM | nsP2 cell sec inactive | NSP2 full ctr inactive | Furin counterscr inactive | NS23 peptide cs inactive | Papain counter inactive | nsP2pro confirm inactive | HCV NS3 counter inactive
CC(C)/C=C1\NC(=O)C(C(C)C)n2c1nc1c(c2=O)C=CC=CO1 (centres undefined)	none
COc1ccc2ccccc2c1CN(C)CC(=O)Nc1ccc(N2CCOCC2)cc1	none
COc1cccc2c1C(=O)c1c(O)c3c(c(O)c1C2=O)C[C@@](O)(C(=O)CO)CC3OC1CC(N2CCOC(OC)C2)C(O)C(C)O1 (some centres undefined)	none
Oc1ccccc1-c1cc(C2=CCOCC2)c2cncn2c1	none
COc1ccc(-c2nc3ccccc3s2)cc1	none
CC1=C2C3OC(=O)C(C)C3(O)CCC2(C)CCC1=O (centres undefined)	none
C[C@@H]1C[C@@H](O)[C@@]23CO[C@]2(CO)CCC[C@@H]3[C@@]12C[C@@H](c1ccoc1)OC2=O	nsP2pro inh inconclusive | nsP2 cell sec inactive | NSP2 full ctr inactive | Furin counterscr inactive | NS23 peptide cs inactive | Papain counter inactive | nsP2pro confirm inactive | HCV NS3 counter inactive
CC(=O)O[C@@](C)(C(=O)/C=C/C(C)(C)O)[C@H]1[C@H](O)C[C@@]2(C)[C@@H]3CC=C4[C@@H](C=C(O)C(=O)C4(C)C)[C@]3(C)C(=O)C[C@]12C	none
C=C(C)C(=O)O[C@H]1[C@H]2C(=C)C(=O)O[C@@H]2/C=C(\CO)CC/C=C(/C=O)[C@@H]1O	none
N[C@@H](C=O)[C@@H](O)[C@@H](O)[C@H](O)CO	none
Cc1cccc(-n2cnc3cc(C(=O)N4CCCC(C)(C)C4)ccc32)c1	none
COc1cc(N)cn[n+]1-c1ccccc1	none
O=C(NCCc1ccc(F)cc1)c1cc(-c2ccccc2)c2nncn2n1	none
CC(CC12CCCN1C(=O)C1CCCN1C2=O)OC(N)=O (centres undefined)	none
CC1(C)[C@@H](O)CC[C@]2(C)[C@H]3CC=C4[C@@H]5C[C@](C)(C(=O)O)CC[C@]5(C)CC[C@@]4(C)[C@]3(C)CC[C@@H]12	none
O=C(Nc1ccc(-c2nc3ccccc3[nH]2)cc1)c1ccc2ncccc2c1	none
